Gal4-VP16 FLuc: VP16 counterscreen qHTS for inhibitors of ROR gamma transcriptional activity | Drosophila S2 Gal4-VP16 UAS-luciferase, luminescence, 20 h | Potency, µM (highest dose often 53.6 µM), for the others: at the top dose activity, negative = inhibition, actives largely listed as inhibitors | AID 2546, 2010 | 310,000 compounds, 3.5% hits;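 further: Gal4-VP16 expression switched on by copper sulfate through the metallothionein promoter; on the % scale 0 is the no-effect control and ±100 the full control effect; nearly all actives have a fitted effect of over 50% in size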
SW480 rereplic: A quantitative high throughput screen for small molecules that induce DNA re-replication in SW480 colon adenocarcinoma cells; AID 624297, 2012; SW480 DNA re-replication, Hoechst DNA content imaging, 48 h; 340,000 compounds, 1.8% hits; Potency, µM (doses to about 46.1 µM), for the others: at the highest dose re-replication activation, usual class: activators; further: % of control where 0% means no effect; nearly all actives have a fitted effect of over 55% in size
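Per well, 250 cells were exposed to pinned compound for 48 hr. Nuclear DNA was visualised with Hoechst (40 min, 37 C) and total object intensity recorded by fluorescence scanning.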
KB-V1 MDR tox: qHTS assay for MDR1-selective chemotherapeutics: Primary screen using the drug-selected MDR subline cells KB-V1 | KB-V1 MDR cells viability, CellTiter-Glo, 72 h | Potency, µM (series often up to 46.1 µM), hits mostly cytotoxic | 400,000 compounds, 3.4% hits | AID 1347076, 2019; further: on the % scale 0 is the no-effect control and ±100 the full control effect; nearly all actives have a fitted effect of over 60% in size
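KB-V1, DMEM (no phenol red) + 10% FBS; cpd pin-transferred, titration series; 72 h, 37 degrees C; CellTiter-Glo, luminescence. Data normalized, curve-fit.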
RORgamma inh: qHTS for inhibitors of ROR gamma transcriptional activity; Nuclear receptor ROR-gamma (Mus musculus), P51450; Drosophila S2 Gal4-RORgamma UAS-luciferase reporter, 20 h; Potency, µM (doses to about 53.6 µM), without a hit: at the top dose activity change, negative = inhibition, usual class: inhibitors; 310,000 compounds, 5.4% hits; further: on the % scale 0 is the no-effect control and ±100 the full control effect; nearly all actives have a fitted effect of over 60% in size
Target sequence (P51450 whole entry, looked up, the tested form may be a part): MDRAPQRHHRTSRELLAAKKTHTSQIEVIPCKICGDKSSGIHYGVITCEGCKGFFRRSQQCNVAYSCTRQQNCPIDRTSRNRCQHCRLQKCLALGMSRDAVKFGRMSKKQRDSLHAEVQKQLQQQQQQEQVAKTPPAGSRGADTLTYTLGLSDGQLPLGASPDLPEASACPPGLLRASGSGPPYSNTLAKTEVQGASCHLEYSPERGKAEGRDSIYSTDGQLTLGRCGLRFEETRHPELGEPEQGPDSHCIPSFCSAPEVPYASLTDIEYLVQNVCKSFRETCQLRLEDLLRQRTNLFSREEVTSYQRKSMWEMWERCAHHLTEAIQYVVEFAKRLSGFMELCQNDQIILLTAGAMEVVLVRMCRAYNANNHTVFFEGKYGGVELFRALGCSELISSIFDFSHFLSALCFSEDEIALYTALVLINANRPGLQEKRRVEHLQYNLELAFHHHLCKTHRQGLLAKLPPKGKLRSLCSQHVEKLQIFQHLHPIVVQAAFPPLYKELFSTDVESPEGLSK
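Using a luciferase readout, inhibitors were identified by reduced reporter activity in Drosophila cells coexpressing a copper-inducible Gal4–ROR gamma fusion and UAS-driven Photinus luciferase, incubated 20 hr after 700 uM copper sulfate.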
KB-3-1 cytotox: qHTS assay for MDR1-selective chemotherapeutics: Primary screen using the parental adenocarcinoma cell KB-3-1; KB-3-1 viability, CellTiter-Glo ATP luminescence, 72 h; Potency, µM (series often up to 46.1 µM), actives largely listed as cytotoxic; 400,000 compounds, 1.4% hits; AID 1347075, 2019; further: on the % scale 0 is the no-effect control and ±100 the full control effect; nearly all actives have a fitted effect of over 60% in size
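Luminescent ATP read-out (CellTiter-Glo) measures survival of drug-naive KB-3-1 cells after 72 h compound exposure at 37 °C. Titration series was screened from lowest to highest concentration, with DMSO vehicle plates as background controls.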
MCF10A rerep: A quantitative high throughput screen for small molecules that induce DNA re-replication in MCF 10a normal breast cells | AID 624296, 2012 | 350,000 compounds, 2.9% hits | Potency, µM (series often up to 46.1 µM), for inactives: top-dose activity, positive = re-replication, hits mostly activators | MCF 10A DNA re-replication, Hoechst nuclear intensity, 48 h; further: % of control where 0% means no effect; nearly all actives have a fitted effect of over 50% in size
* marks the source's active call; other numbers are inactive results; i = inactive; ? = inconclusive; . = no result shown; [ ] = another dose, or the depositor's remark. Only some compounds are listed: those with a hit (about 10% of all), similar ones and a draw of the others. The call rests on the fitted dose curve; in most records, active means well fitted curve in the direction sought with a large enough effect; inconclusive means small, poorly fitted or top-dose-only effect, or another doubt; inactive means no such curve, though single readings can be large; an effect the other way counts as inactive or inconclusive. Potency means the concentration at half of the fitted maximal effect.

SMILES	Gal4-VP16 FLuc	SW480 rereplic	KB-V1 MDR tox	RORgamma inh	KB-3-1 cytotox	MCF10A rerep
Cc1cc(C)c2c(N)c3cccc(C)c3nc2n1	-23%	16µM*	8.2µM*	-21%	7.3µM*	21µM*
CC(C)NC(=S)N/N=C/c1c[nH]c2ccccc12	1.4µM*	-1%	i	3.5µM*	i	0%
COc1ccc2cc3cc(C(=O)Nc4ccccc4C)oc3nc2c1	.	.	i	.	i	.
O=C(COc1ccc2oc(-c3ccccc3)cc(=O)c2c1)Nc1ccccc1	?	0%	i	13µM*	i	9%
CCCCCCn1c(-c2cccs2)n[nH]c1=S	?	1%	?	2µM*	?	3%
c1ccc2[nH]c(CSc3nc4ccccc4s3)nc2c1	?	17%	?	20µM*	i	11%
CCCn1c(C(C)NC(C)=O)nc2ccccc21 (centres undefined)	-13%	-11%	i	-13%	i	3%
Cc1ccc(C(C)C)c(OCc2ccc(-c3nnco3)cc2)c1	?	9%	i	4µM*	i	23µM*
COC(=O)c1sccc1S(=O)(=O)N(CC(=O)Nc1c(C)cccc1C)c1ccc(C)c(C)c1	.	.	i	.	i	.
CC(=O)OC1CCC2C3CCc4cc(O)ccc4C3CCC12C (centres undefined)	?	?	18µM*	-27%	i	?
Cc1[nH]nc(-c2ccc(O)cc2O)c1-c1ccc(Cl)cc1	22µM*	4%	i	13µM*	?	15%
CCOC(=O)c1c2c(c(=S)n(-c3ccccc3)c1N)CCC2	-23%	?	21µM*	-39%	i	?
Cc1ccc(Cc2nc3ccccc3[nH]2)cc1	-2%	-4%	i	1%	?	-9%
Cc1ccc(NS(=O)(=O)c2cccc(C(=O)NCC(c3ccco3)N3CCCC3)c2)cc1 (centres undefined)	.	?	i	.	i	12µM*
COc1ccc(C(=O)NCC(=O)N=Nc2c(O)n(Cc3ccccc3)c3ccccc23)cc1OC	-6%	-7%	i	-15%	i	0%
COCCOC(=O)c1c(C)oc2c1cc(NS(=O)(=O)c1ccc(Cl)c(C)c1)c1ccccc12	.	.	i	.	i	.
COc1ccccc1N1CCN(C(=O)Cn2cnc3onc(-c4ccc(F)cc4)c3c2=O)CC1	.	.	i	.	i	.
COCC(=O)N1CCC2(CC1)CN(C(=O)Nc1cccc(C#N)c1)C2	6%	.	.	7%	.	.
O=C(Nc1ccc(NC(=O)c2ccco2)cc1)c1ccco1	2%	1%	i	-15%	i	1%
O=C(N/N=C/c1ccc(F)cc1)c1c(O)c2ccccc2[nH]c1=O	-19%	.	10µM*	?	?	?
CCCCNc1c(-c2cccc(SC(C)CC)c2)nc2ccc(Cl)cn12 (centres undefined)	.	-6%	?	.	?	?
COc1ccc(OC)c2sc(N3CCN(C(=O)C(C)(C)C)CC3)nc12	.	.	i	.	i	.
c1ccc(Cc2nnc3sc(C4COc5ccccc5O4)nn23)cc1 (centres undefined)	2%	-3%	15µM*	?	i	9%
Cc1cccc(NC(=O)c2cc3ccccc3o2)c1	6.3µM*	-5%	i	22%	?	-2%
COc1cccc(N2CCN(C(=O)CCCn3c(=O)[nH]c4ccc(Br)cc4c3=O)CC2)c1	.	.	i	.	i	.
CCNc1ccc(Br)cc(C(=O)/C=C/c2ccccc2Cl)c1=O	.	?	23µM*	.	?	?
